# From PubChem BioAssay (NCATS)
# Inconclusive results are not listed. Active and inactive are the calls of the source. Calls come from the whole dose curve; as a rule, active = well fitted inhibition curve with a large enough effect; inconclusive = small, poorly fitted or top-dose-only effect; inactive = flat fitted curve, though single readings scatter. Peptide text beside a SMILES is read from it. * marks the point of attachment. Cbz = O=C(OCc1ccccc1)*; CH2F = FC*
# Molecular target: Aldehyde dehydrogenase, mitochondrial (Homo sapiens) (UniProt P05091)
# Assay: qHTS for Inhibitors of the Aldehyde Dehydrogenase Family (ALDH2) Primary screen (AID 2061308);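 note: plate controls were vehicle for no effect and reference inhibitor for full effect; nearly all actives have a fitted effect of over 55% in size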
# Settings: ALDH2 enzyme inhibition qHTS, 1536-well; series mostly up to 56 µM; activity change, negative = inhibition: at the top concentration
row,Compound,"activity change, negative = inhibition"
1,CC1C(O)C(O)C2C(C(=O)OCCc3ccc(O)cc3)=COC(O[C@@H]3O[C@H](CO)[C@@H](O)[C@H](O)[C@H]3O)C12 (stereo partly specified),-8.36% [at 28 µM] (inactive)
2,C=CC(C)(O)CC/C=C(\C)C(=O)O[C@@H]1[C@@H](O)[C@H](OC(C)(C=C)CC/C=C(\C)C(=O)O[C@@H]2O[C@H](CO)[C@@H](O)[C@H](O)[C@H]2O)O[C@H](CO)[C@H]1OC(=O)/C(C)=C/CCC(C)(O)C=C (stereo partly specified),2.79% [at 16.9 µM] (inactive)
3,CC12CCC(OC3OC(CO)C(O)C(OC4OC(CO)C(O)C(O)C4O)C3O)CC1=CCC1C2CCC2(C)/C(=C3/COC(=O)C3)CCC12O (stereo unspecified),11.9% [at 16.9 µM] (inactive)
4,C/C=C1/[C@H](O[C@@H]2O[C@H](CO)[C@@H](O)[C@H](O)[C@H]2O)OC=C(C(=O)OC)[C@H]1CC(=O)OCCc1ccc(O)c(O)c1,-6.91% [at 28 µM] (inactive)
5,COc1ccc(Oc2c(Cl)cnn(C3c4ccccc4-c4ccccc43)c2=O)cc1,-16.3% (inactive)
6,O=C(COc1cccc2c(=O)[nH]ccc12)c1ccccc1,-13.6% (inactive)
7,COc1cc(/C=C/C(=O)O)ccc1O[C@@H]1O[C@H](CO)[C@@H](O)[C@H](O)[C@H]1O[C@@H]1OC[C@](O)(CO)[C@H]1O,1.43% [at 28 µM] (inactive)
8,Nc1nc(NC2CC2)cc(-c2cccc(Cl)c2Cl)n1,2.61% (inactive)
9,COc1cc(C(C)=O)ccc1O[C@@H]1O[C@H](CO[C@@H]2OC[C@@H](O)[C@H](O)[C@H]2O)[C@@H](O)[C@H](O)[C@H]1O,6.56% [at 28 µM] (inactive)
10,CC1(C)C2CCC(CO[C@@H]3O[C@H](CO[C@@H]4OC[C@](O)(CO)[C@H]4O)[C@@H](O)[C@H](O)[C@H]3O)C1C2 (stereo partly specified),4.4% [at 28 µM] (inactive)
11,O=C1C[C@@]2(C(=O)N1)C(=O)N(Cc1ccc(Br)cc1F)C(=O)c1cccn12,-16.6% (inactive)
12,CN(CC1COCCO1)S(=O)(=O)Nc1ccc2ccc3ncc(-c4cnn(C)c4)cc3c(=O)c2c1 (stereo unspecified),-6.21% (inactive)
13,CC(=O)OC[C@]12[C@H](OC(C)=O)[C@H](OC(=O)c3ccccc3)[C@@H]3[C@@H](OC(C)=O)[C@]1(OC3(C)C)[C@H](C)C[C@H](OC(=O)c1ccccc1)[C@@H]2OC(=O)c1ccccc1,-15.4% [at 16.9 µM] (inactive)
14,COC(=O)C1=COC(OC2OC(CO)C(O)C(O)C2O)C2C(C)C(OC(=O)/C=C/c3ccc(O)cc3)C(O)C12 (stereo unspecified),1.92% [at 28 µM] (inactive)
15,CC(C)C[C@@H](N)C(=O)N[C@H]1C(=O)N[C@@H](CC(N)=O)C(=O)N[C@H]2C(=O)N[C@H]3C(=O)N[C@H](C(=O)N[C@H](C(=O)O)c4cc(O)cc(O)c4-c4cc3ccc4O)[C@H](O)c3ccc(c(Cl)c3)Oc3cc2cc(c3O[C@@H]2O[C@H](CO)[C@@H](O)[C@H](O)[C@H]2O[C@H]2C[C@](C)(N)[C@H](O)[C@H](C)O2)Oc2ccc(cc2Cl)[C@H]1O,-1.58% [at 28 µM] (inactive)
16,CC1(O)CC(O)C2C(C(=O)O)=COC(OC3OC(CO)C(O)C(O)C3OC(=O)/C=C/c3ccc(O)cc3)C21 (stereo unspecified),9.32% [at 28 µM] (inactive)
17,COC1=CC(=O)CC(C)C12Oc1cc(OC)cc(O)c1C2=O (stereo unspecified),-14.1% (inactive)
18,C/C(=C\CCC(C)(C)O)CCO[C@@H]1O[C@H](CO[C@@H]2O[C@@H](C)[C@H](O)[C@@H](O)[C@H]2O)[C@@H](O)[C@H](O)[C@H]1O,-4.07% [at 28 µM] (inactive)
19,CC1CCC2C(C(=O)O)=CC3CC(C)(C)CC132 (stereo unspecified),-10.3% (inactive)
20,C=C(C)C1CCC2(C(=O)OC3OC(COC4OC(CO)C(O)C(O)C4O)C(OC4OC(C)C(O)C(O)C4O)C(O)C3O)CCC3(C(=O)O)C(CCC4C5(C)CCC(=O)C(C)(C)C5CCC43C)C12 (stereo unspecified),15.5% [at 16.9 µM] (inactive)
21,COc1c2c(c(C)c3c1C(=O)OC3)OC1(C)CC(O)C34OC(OC)(CCC3(C)C1C2)OC4(C)CO (stereo unspecified),-11.2% [at 28 µM] (inactive)
22,C[C@@H]1C/C=C/C=C\C=C\C=C\[C@H](O[C@@H]2O[C@H](C)[C@@H](O)[C@H](N)[C@@H]2O)C[C@@H]2O[C@](O)(C[C@@H](O)C[C@H]3O[C@@H]3/C=C/C(=O)O1)C[C@H](O)[C@H]2C(=O)O,-0.344% [at 16.9 µM] (inactive)
23,COC(=O)CC[C@H](NC(=O)[C@H](CC(C)C)NC(=O)OCc1ccccc1)C(=O)N[C@@H](Cc1cnc[nH]1)C(=O)N[C@@H](CC(=O)OC)C(=O)CF (Cbz-LE(OMe)HD(OMe)-CH2F),-2.9% [at 11.2 µM] (inactive)
24,CCC(CCO[C@@H]1O[C@H](CO[C@H]2OC[C@](O)(CO)[C@H]2O)[C@@H](O)[C@H](O)[C@H]1O)C(C)(C)O (stereo partly specified),6.01% [at 28 µM] (inactive)
25,COc1cc(CCc2ccccc2)c(C(=O)O)c2c1CC(C(C)(C)O)O2 (stereo unspecified),-11% (inactive)
26,CC1(CO)CC2C(O)C(=O)C3(CO)CC3(C)C2C1 (stereo unspecified),1.46% (inactive)
